# Measurements taken from publication PMC4336329 (PLoS ONE, 2015).
# Among all 310,000 compounds or so, about 14,000 (4.5%) showed an effect of 50% or more. The effect is printed as a negative number. The list comes from a sample in which strong results are over-represented; it also holds similar structures and randomly drawn compounds.
# Target: human ether-à-go-go-related gene (hERG) potassium channel (human, UniProt Q12809)
# Test: primary screen, population patch clamp on CHO cells stably expressing hERG; higher = less effect of the substance
# 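Further: peak tail current of the secondary pulse compared with the same well before compound.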
# Chain of human ether-à-go-go-related gene (hERG) potassium channel (Q12809 whole entry, looked up): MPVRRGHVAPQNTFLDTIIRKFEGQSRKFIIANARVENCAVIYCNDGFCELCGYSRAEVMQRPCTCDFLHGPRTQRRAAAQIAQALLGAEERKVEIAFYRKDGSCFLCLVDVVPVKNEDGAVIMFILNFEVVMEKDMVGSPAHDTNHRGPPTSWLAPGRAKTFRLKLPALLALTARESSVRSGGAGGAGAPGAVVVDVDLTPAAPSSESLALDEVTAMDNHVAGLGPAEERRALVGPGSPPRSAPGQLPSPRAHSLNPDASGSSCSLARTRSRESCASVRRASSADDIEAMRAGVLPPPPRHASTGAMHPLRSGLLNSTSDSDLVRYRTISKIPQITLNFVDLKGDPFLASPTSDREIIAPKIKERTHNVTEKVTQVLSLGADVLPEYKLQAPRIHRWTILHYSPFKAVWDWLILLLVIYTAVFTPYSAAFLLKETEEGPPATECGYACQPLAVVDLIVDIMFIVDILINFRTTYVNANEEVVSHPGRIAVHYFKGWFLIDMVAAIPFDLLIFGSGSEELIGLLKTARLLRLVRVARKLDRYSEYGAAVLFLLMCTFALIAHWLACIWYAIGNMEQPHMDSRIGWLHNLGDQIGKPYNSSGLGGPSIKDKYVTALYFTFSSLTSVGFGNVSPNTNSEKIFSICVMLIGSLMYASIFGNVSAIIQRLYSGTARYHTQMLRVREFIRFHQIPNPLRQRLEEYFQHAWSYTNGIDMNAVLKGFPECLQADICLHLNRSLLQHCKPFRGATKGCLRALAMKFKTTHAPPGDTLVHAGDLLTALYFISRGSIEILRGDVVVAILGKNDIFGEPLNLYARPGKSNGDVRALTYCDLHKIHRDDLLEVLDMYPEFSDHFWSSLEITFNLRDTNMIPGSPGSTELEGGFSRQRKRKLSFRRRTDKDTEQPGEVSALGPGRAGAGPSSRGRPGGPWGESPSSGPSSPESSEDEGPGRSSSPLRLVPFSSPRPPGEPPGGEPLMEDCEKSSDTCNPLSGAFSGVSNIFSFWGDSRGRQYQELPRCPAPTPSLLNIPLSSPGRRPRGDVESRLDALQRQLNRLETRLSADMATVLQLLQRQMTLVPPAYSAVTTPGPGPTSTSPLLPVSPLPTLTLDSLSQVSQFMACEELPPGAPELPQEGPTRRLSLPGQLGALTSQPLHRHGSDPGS
row,SMILES,"hERG current change (%, negative = inhibition) at 10uM"
1,CCCCN=C(NNc1ccc(Br)cc1)C(=O)OCC,3.69%
2,C/C(CC(=O)Nc1cccc(Cl)c1C)=N\NC(=O)Cc1csc(N)n1,2.42%
3,O=Cc1cn(-c2ccccc2)nc1-c1ccc2c(c1)OCCO2,-0.855%
4,CN1CCN(CC(C)(C)NS(=O)(=O)c2ccc(Cl)cc2)CC1,-20.4%
5,COc1cc(Cl)c(C)cc1Nc1ncccn1,4.73%
6,Cc1ccc2cc(C#N)c(N3CCN(C)CC3)nc2c1,2.75%
7,CCN(CC1CCCO1)C(=O)c1cc(COc2ccc(F)cc2F)on1 (centres unmarked),-14.8%
8,O=C(Nc1cc2c(cc1Br)OCCO2)c1cccnc1,1.58%
9,Fc1ccccc1-c1nc(NCc2ccco2)c2ccccc2n1,-2.1%
10,Clc1ccc(-n2nnnc2-c2cnc3ccc(Cl)cc3c2-c2ccccc2)cc1,5.46%
11,O=C(NCCc1ccccc1)/C(=C/c1ccco1)c1ccccc1,-13.8%
12,Cc1ccc2c(c1)C1CN(C)CCC1N2Sc1ccccc1[N+](=O)[O-] (centres unmarked),-62.8%
13,Cc1ccc(-c2nc(CN(C)C(C3CC3)C3CC3)c(C)o2)cc1,-56.6%
14,Cc1nc(CN2CCN(Cc3nc(C(c4ccccc4)c4ccccc4)no3)CC2)cs1,-45.5%
15,O=C(Nc1ccc([N+](=O)[O-])cc1)c1nc[nH]c1C(=O)NC1CCCCC1,16.2%
16,Cc1cc(C)n(Cc2ccc(Cl)cc2Cl)c(=O)c1S(=O)(=O)c1ccccc1,14.7%
17,Cc1cccc(N(Cc2cc3cc(C)ccc3[nH]c2=O)C(=O)c2cccs2)c1,5.95%
18,O=S(=O)(O)c1cccc(N=Nc2c(O)ccc3ccccc23)c1,16.4%
19,FC(F)(F)c1cccc(-c2noc(CN3CCOCC3)n2)c1,6.74%

row,SMILES,"hERG current change (%, negative = inhibition) at 10uM"
1,CCN(c1ccccc1)S(=O)(=O)c1ccc(C(=O)Nc2nccs2)cc1,8.62%
2,CCCc1cc(CNC(=O)C2CCC(=O)N(CCc3cccc(F)c3)C2)on1 (centres unmarked),-49.6%
3,CCOc1ccc(C2CC(c3cccc(OC)c3)Nc3nc(N)nn32)cc1 (centres unmarked),-26%
4,COc1ccc(C(=O)NCC(=O)OCc2ccc(Cl)cc2Cl)cc1OC,-6.66%
5,CC1CCN(CCc2nc3cc(NS(=O)(=O)c4ccc(F)cc4)ccc3n2C)CC1,-70.8%
6,O=C(CNC(=O)c1ccccc1)OCc1cc(=O)n2cc(Br)ccc2n1,-31.6%
7,N#Cc1cccc(NC(=O)CCn2ccnc2)c1,2.87%
8,CCN(CC)C(=O)c1cccc(C)c1,0.757%
9,Nc1c(Cl)cc(-c2csc(N3CCCC3c3nc4cc(Cl)c(Cl)cc4n3CCOCCO)n2)cc1Cl (centres unmarked),-0.601%
10,C/C(=N\NC(=O)c1ccc(CN2CCOCC2)cc1)c1ccc([N+](=O)[O-])cc1,-7.18%
11,O=C(O)COc1ccccc1/C=N/NC(=O)CN1CCN(Cc2ccc(Cl)cc2)CC1,10.7%
12,O=c1c(C(c2ccc(Cl)cc2)c2c(O)nc3n(c2=O)CCCS3)c(O)nc2n1CCCS2,21.3%
13,CCOc1ccc(/C=C(\C#N)C(=O)c2c(C)[nH]c3ccccc23)cc1OC,-4.5%
14,CC(=O)C[C@@H](O)CC(=O)[C@H]1OC(=O)CCCCCCc2ccccc21,-2.65%
15,Cc1cc(C(=O)NNC(=O)c2ccc(Cl)cc2)c2ccccc2n1,0.225%
16,COc1cc(C(=O)NCC(=O)N/N=C/c2c(C)[nH]c3ccccc23)cc(OC)c1OC,15.7%
17,CS(=O)(=O)Nc1ccc(C(=O)N2CCN(c3ccccc3)CC2)cc1,-61.9%
18,Cc1ccc(OCCCC(=O)NCc2ccco2)c(C)c1,0.0372%
19,COc1cccc(OCCOc2ccc(/C=C3\C(=N)N4N=C(S(C)(=O)=O)SC4=NC3=O)cc2OC)c1,23.4%

row,SMILES,"hERG current change (%, negative = inhibition) at 10uM"
1,CNc1ccc(C2(O)C(=O)c3ccccc3C2=O)cc1,-66.1%
2,O=C(Cc1ccc(Cl)cc1)N1CCN(C(=O)c2ccco2)CC1,-12.8%
3,c1ccc(-c2csc3ncnc(N4CCN(Cc5ccc6c(c5)OCO6)CC4)c23)cc1,-57.6%
4,Cc1cc(=O)[nH]c(SCC(=O)N2CCCC(C)C2)n1 (centres unmarked),11.3%
5,CC12CCC(=O)N1C(C(=O)Nc1ccc(S(=O)(=O)N3CCCCC3)cc1)CS2 (centres unmarked),-5.09%
6,COc1ccc(NC(=O)CSc2nnc(-c3cccnc3)n2C)cc1,8.3%
7,CC1Sc2ccc(S(=O)(=O)CCC(=O)Nc3ccccc3Cl)cc2NC1=O (centres unmarked),4.08%
8,CCn1c(=O)c(C(=O)CN2CCN(Cc3ccc4c(c3)OCO4)CC2)c(N)n(Cc2ccccc2)c1=O,-72%
9,OC(CN1CCCCC1)Cn1c2ccc(Cl)cc2c2cc(Cl)ccc21 (centres unmarked),-29.6%
10,COc1ccc(N(C(=O)CNC(=O)c2ccco2)C(C(=O)NC2CCCC2)c2ccncc2)cc1 (centres unmarked),13.1%
11,CN(C)CCN(C(=O)c1cc(Cl)sc1Cl)c1nc2ccc(F)cc2s1.Cl,-67.3%
12,O=C1N=C(N2CCCC2)S/C1=C\C=C\c1ccccc1,-32.4%
13,COc1cccc(NC(=O)CCS(=O)(=O)c2cccs2)c1,14%
14,CCOc1ccc(NC(=O)N(CCC(C)C)C2CCN(C(C)=O)CC2)cc1,-9.87%
15,CCN(CC1CCCO1)C(=O)c1cc(COc2ccc(OC)cc2Cl)on1 (centres unmarked),-5.59%
16,COC(=O)c1ccc(NC(=S)NC2CCCCC2)cc1,1.13%
17,OC1CCN(Cc2ccc3ccccc3c2)CC1,13.4%
18,Cc1ccc(Nc2nc(-c3c(C)nc4ncccn34)cs2)cc1,-10.4%
